# Screening results deposited in PubChem BioAssay by National Center for Advancing Translational Sciences (NCATS).
# Vaccinia Venus = qHTS for Stage-Specific Inhibitors of Vaccinia Orthopoxvirus: Venus Reporter Primary qHTS. AID 720580, 2013. Vaccinia virus Venus reporter expression, fluorescence. hit rate 0.46% among 330,000. Potency, µM (titrated, usually from 36.5 µM), for the others: at the top dose activity change, negative = inhibition, most hits filed as inhibitors; calls by dose curve; tested in A549 cells; further: potency means the concentration at half of the fitted maximal effect; nearly all actives have a fitted effect of over 30% in size
# HCV inhibitor = qHTS Assay for Inhibitors of Hepatitis C Virus (HCV). Huh7.5.1 HCVcc-Cre infection, luciferase reporter, 44 h. Potency, µM (top dose mostly 41.8 µM), inactives show at the top dose activity change, negative = inhibition, hits mostly inhibitors. hit rate 3.4% among 340,000; active means well fitted inhibition curve with a large enough effect; inconclusive means small, poorly fitted or top-dose-only effect, or another doubt; inactive means no such curve, though single readings can be large or run the other way; further: potency means the concentration at half of the fitted maximal effect
#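 1,000 cells/well; 4 h culture; + compound; + HCVcc-Cre (~0.5 moi); 44 h; luciferase substrate, RT 15 min; read 15 sec.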
# Vaccinia mCherry = qHTS for Stage-Specific Inhibitors of Vaccinia Orthopoxvirus: mCherry Reporter Primary qHTS. hit rate 0.63% among 310,000. Vaccinia virus mCherry reporter infection, fluorescence. Potency, µM (titrated, usually from 36.5 µM), for inactives: at the highest dose activity change, negative = inhibition, hits mostly inhibitors; calls by dose curve; tested in A549 cells; further: potency means the concentration at half of the fitted maximal effect; nearly all actives have a fitted effect of over 35% in size
# HCMV antiviral = qHTS Assay for inhibitors of the human cytomegalovirus (HCMV). HFF cells, HCMV-luciferase reporter, 72 h; hits give low values. activity change, negative = inhibition, % at 57.5 µM. hit rate 4.5% among 410,000. AID 1259415, 2018; in the data active means activity change below about -60%; inconclusive means no clear call, values can overlap the other calls; inactive means above about -39%
#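 Two compound doses tested in HFFs infected with HCMV-luciferase, MOI 1 PFU/cell, 72 h at 37C. Lysate luminescence read with OneGlo; data normalized against buffer-only and 10uM Salinomycin inhibitor controls.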
# FMDV antiviral = High Throughput Screening for Foot and Mouth Disease Virus Antivirals; FMDV antiviral cell-based qHTS; Potency, µM (highest dose often 57.9 µM), inactives show at the highest dose activity change, negative = inhibition, most hits filed as inhibitors; hit rate 1.2% among 410,000; AID 1159524, 2015; calls by dose curve; tested in HEK293T cells; further: read-out not given here; potency means the concentration at half of the fitted maximal effect; nearly all actives have a fitted effect of over 45% in size
# The depositor's hits bear a star; i = inactive; ? = inconclusive; / = no result shown; + = active, no number; [ ] = another dose, or the depositor's remark. Shown are actives, neighbours in structure and some others; about 7.3% of the full set was active somewhere. On the % scale 0 is the no-effect control and ±100 the full control effect.
SMILES,Vaccinia Venus,HCV inhibitor,Vaccinia mCherry,HCMV antiviral,FMDV antiviral
NC(=O)c1ccc(Oc2ccc3ccc(=O)oc3c2)c([N+](=O)[O-])c1,-6.6%,4.7%,-22.1%,6.4,6.7%
Cc1ccc(OCc2nc(-c3ccc(C(=O)N4CCN(c5ccccc5F)CC4)cc3)oc2C)cc1,-22.4%,/,-28.2%,-5.1,-17.0%
N#CC1=C(c2ccccc2)/C(=C/c2ccccc2)OC1=O,-1.4%,?,i,-106.1*,6.31µM*
COc1ccc(F)cc1S(=O)(=O)NCC(c1ccco1)S(=O)(=O)c1ccc(F)cc1 (stereo unspecified),-16.2%,/,i,-27.5,54.0%
CCN(C(=O)CSc1nc2ccccc2n1CC(=O)NCc1ccc(OC)cc1)c1ccccc1,-18.7%,/,-6.2%,-18.7,11.6%
O=C(CSc1nncn1-c1ccccn1)Nc1cccc(Cl)c1,-11.5%,10.2%,i,36.1,-5.4%
O=C1/C(=C/c2ccncc2)SC(=S)N1Cc1ccccc1,-7.0%,7.4%,-11.7%,-72.7*,?
CC1(C)CC(=O)c2cc(C(=O)N3CCCC(C)(C)C3)c(=O)n(-c3ccccc3)c2C1,-12.0%,1.9%,/,-77.3*,16.8%
CCN(CC)Cc1cc(Nc2c3ccccc3nc3c4ccccc4n(C)c23)cc(CN(CC)CC)c1O,11.2µM*,?,-20.6%,-25.4,-18.1%
COc1ccccc1C1=NOC(COc2ccc3c(C)cc(=O)oc3c2)C1 (stereo unspecified),-29.0%,?,-13.4%,-94.6*,-9.7%
O=C(Nc1ccncc1)c1cccn(Cc2ccccc2)c1=O,-12.5%,8.91µM*,i,-74.7*,?
CC1CCCCc2cc(O)ccc2OC(=O)CC1 (stereo unspecified),/,/,/,-10.6,/
C=CCNc1cccc2c1S(=O)(=O)N[C@@H](CC(C)C)CO2,/,/,/,4.4,/
CCN=c1scc(-c2ccc3c(c2)NC(=O)CO3)n1N=C1CCCC1,?,15.8µM*,?,-77.2*,?
Cc1cccc(Sc2ccc([N+](=O)[O-])cc2[N+](=O)[O-])n1,-28.4%,-27.3%,-29.1%,-72.1*,?
COc1ccc(-c2nn(C)c3sc(C(=O)NCc4ccco4)cc23)cc1OC,-5.0%,?,-16.9%,12.9,-11.8%
C#CCn1c(C)cc(C)c(S(=O)(=O)c2ccccc2)c1=O,-9.0%,3.5%,-3.5%,69.4,57.5%
CC(C)(C)OC(=O)NCc1ccc(CNC(=O)c2[nH]cnc2C(=O)Nc2ccccc2F)cc1,?,/,?,-32.4,20µM*
CN(C)C(=O)c1ccc(-c2ccc3ncnc(N4CCOCC4)c3c2)cc1,/,/,/,/,-29.6%
CCc1ccc(-c2nc(CN3CCCC(C(=O)NCCc4ccc(OC)c(OC)c4)C3)c(C)o2)cc1 (stereo unspecified),/,8.91µM*,/,-92.3*,22.4µM*
CN1CCN(c2ncc3nc(-c4cccs4)c(=O)n(CCC#N)c3n2)CC1,/,/,/,/,-5.2%
Cc1ccc(-c2csc3ncnc(Sc4nnc(CN5CCCCCC5=O)o4)c23)cc1,/,?,/,-69.9*,14.1µM*
COCC1CCCN(C(=O)c2cc(COc3ccc4ncccc4c3)on2)C1 (stereo unspecified),-15.3%,1µM*,-7.1%,-85.0*,?
COc1ccc(C2CC(=O)NC(NC(=O)c3ccc(Br)cc3)=N2)c(OC)c1OC (stereo unspecified),-8.3%,/,i,-7.2,-7.7%
CCn1c(=NC(=O)C2COc3ccccc3O2)sc2c(OC)ccc(OC)c21 (stereo unspecified),/,11.2µM*,/,-35.5,12.3%
SMILES,Vaccinia Venus,HCV inhibitor,Vaccinia mCherry,HCMV antiviral,FMDV antiviral
Cc1cccc(N2CCN(C(=O)c3ccc4c(c3)NC(=O)C(CSCc3cccc(F)c3)N4)CC2C)c1 (stereo unspecified),/,-18.3%,/,-82.8*,-26.5%
CCCC(O)(c1ccc(CC)cc1)C(CN1CCOCC1)c1ccccc1 (stereo unspecified),-6.3%,-48.8%,-16.9%,-69.2*,?
CCCOc1ccc(C2C3=C(Nc4nc(N)[nH]c(=O)c42)c2ccccc2C3=O)cc1 (stereo unspecified),/,?,/,-67.3*,19.4%
Oc1c(Cl)cc(Cl)cc1/C=C/c1ccc2cccc(O)c2n1,182.1%,?,2.51µM*,-38.2,-25.0%
Cc1ccc(C(=O)N2CCN(c3nc4ccccc4n3C)CC2)cc1,/,-26.2%,/,-61.5*,?
COC(=O)C[C@H]1c2ccccc2S(=O)(=O)N1c1ccc(N(C)C)cc1,-10.4%,/,-21.3%,/,/
C[C@@H]1C[C@H]2[C@@H]3CCC4=CC(=O)C=C[C@]4(C)[C@@]3(F)C(O)C[C@]2(C)[C@@]1(O)C(=O)CO (stereo partly specified),-14.0%,/,-23.5%,/,/
Cc1ccc(Nc2cc(C)nc(-n3nc(C)cc3C)n2)cc1,-7.0%[7.34 µM],/,-10.0%[7.34 µM],-91.8*,9.0%
C=CCNc1nc(NCc2ccccc2)c(C#N)c2c1CN(C)CC2,-17.2%,17.8µM*,?,-30.0,?
CC(CCC(C)[n+]1cccc(C#N)c1)[n+]1cccc(C#N)c1 (stereo unspecified),-5.7%,/,38.6%,/,/
CCCN1CNc2c(c(=O)[nH]c(=S)n2CCc2ccc(OCC)c(OCC)c2)C1,-19.6%,/,i,/,/
COc1ccc(NC(=S)Nc2cc(C)ccn2)c(OC)c1,-14.2%,?,i,21.5,53.4%
CC(C)N(C(=O)[C@H]1CC(CC(=O)NCC23CC4CC(CC(C4)C2)C3)C(=O)N2CCc3c([nH]c4ccccc34)[C@]12C)C(C)C (stereo partly specified),?,3.16µM*,?,-73.6*,0.0%
Cc1[nH]c2ccccc2c1C(=O)CSc1nc2ccccc2c(=O)n1CCCN1CCOCC1,-13.6%,?,/,-73.9*,?
Nc1c(C(=O)c2ccccc2)sc(Nc2ccccc2)c1S(=O)(=O)c1ccccc1,/,14.1µM*,/,-29.6,23.2%
CCNC(=O)CSc1nnc(CN2CCCCCC2=O)n1-c1ccccn1,-4.8%,15.8%,7.3%,11.2,-2.3%
CNC(=O)Nc1ccc(C(=O)N/N=C\C23CC[C@@H](O)CC2(O)CC[C@@H]2[C@@H]3CCC3(C)C(C4=CC(=O)OC4)CCC23O)cc1 (stereo partly specified),?,6.3%,12.6µM*,-23.3,-15.3%
Cc1ccc(CCNC(=O)CN2CCN(Cc3ccc(Cl)cc3)C2=O)cc1,17.7%,/,3.4%,-28.6,-12.6%
S=C(Nc1ccccn1)c1ccccn1,?,13.1%,?,-81.9*,0.0%
CC(C)(C)S(=O)(=O)N1C[C@@H]2CC(=O)C(CCO)=C2[C@H]1CCO,/,/,/,19.7,/
COc1ccc(CCNC(=O)c2ccc(CS(=O)(=O)Cc3ccc(C)cc3)o2)cc1OC,-21.8%,/,i,?,-11.5%
CC(C)n1cnc2c(Nc3ccc(C(=O)O)cc3)nc(Cl)nc21,-23.6%,9.2%,i,19.5,61.0%
Cc1cc(C)c(S(=O)(=O)N[C@H]2CC[C@@]34CCCN3C(=O)CCC[C@H]4[C@H]2Cc2ccccc2)c(C)c1,/,/,/,-21.9,/
